High-throughput results from PubChem.
Rows were chosen to be rich in hits. Some 1.5% of all compounds tested hit in one or more screens of this group.
Mtb MenB inh: inhibitors of Mycobacterium tuberculosis MenB enzyme | P9WNP5 | MenB enzyme assay, absorbance read-out | inhibition, % (no concentration beside the values) | 100,000 compounds, 0.43% hits | AID 540299; in the data active = inhibition above about 21%, passing the limit was not always enough
Target sequence (P9WNP5 whole entry, looked up): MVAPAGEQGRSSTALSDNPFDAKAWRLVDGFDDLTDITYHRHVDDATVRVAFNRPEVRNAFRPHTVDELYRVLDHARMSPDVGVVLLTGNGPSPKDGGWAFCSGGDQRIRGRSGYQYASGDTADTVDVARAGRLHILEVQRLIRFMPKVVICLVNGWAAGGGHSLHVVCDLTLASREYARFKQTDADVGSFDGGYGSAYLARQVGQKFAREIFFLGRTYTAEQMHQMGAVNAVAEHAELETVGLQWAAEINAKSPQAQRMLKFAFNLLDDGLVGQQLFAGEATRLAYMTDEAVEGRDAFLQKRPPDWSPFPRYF
Polio RdRp inh: inhibitors of poliovirus RNA polymerase binding and polymerization; P03300; poliovirus polymerase elongation, fluorescence polarization; hits give low values; % elongation, % (compound at 16.7 µg/mL); 150,000 compounds, 0.66% hits; in the data active = % elongation below about 90%
Mtb MbtI inh: blocks the Mycobacterium tuberculosis siderophore enzyme MbtI; purified MbtI enzyme, fluorescence intensity read-out; P9WFX0; 100,000 compounds, 0.89% hits; inhibition, % (concentration not given with the values); AID 493033; in the data active = inhibition mostly above about 56%, no sharp cut-off; inactive = mostly below about 77%
AID504770: E. coli YBA685 growth inhibition, screen for V. cholerae RctB inhibitors; E. coli YBA685 rctB-dependent plasmid, OD600 growth, 3 h; hits give low values; z-score (test concentration not listed); 130,000 compounds, 0.27% hits; AID 504770; in the data active = z-score below about -2, passing the limit was not always enough
A number is an active result; . = inactive; / = not tested or not shown.

SMILES	Mtb MenB inh	Polio RdRp inh	Mtb MbtI inh	AID504770
N/C(=N\OC(=O)N1CCOCC1)c1ccccc1	.	.	.	-2.7
O=C(/C=C/c1ccccc1)Nc1ccc2c(c1)OCO2	.	.	.	.
OC1(CCC2(O)CCCC2)CCCC1	28	.	.	.
O=C(CSc1ccc(Cl)cc1)c1ccco1	/	.	61	.
CCn1cc(C(=O)O)c(=O)c2cc(F)c(N3CCN(C)CC3)cc21	.	.	.	-6.9
Cc1ccc(CNCCN2CCOCC2)o1	.	.	/	.
CC1=C/C(=N\OC(=O)Cc2ccccc2)C(C)=CC1=O	.	.	.	.
O=C1[C@H]2CSC3(C(=O)c4ccccc4C3=O)N2C(=O)[C@H]2CSC3(C(=O)c4ccccc4C3=O)N12	.	.	100	.
CC(C)(C)c1ccc(OCC(=O)n2ncc(C#N)c2N)c(C(C)(C)C)c1	.	.	.	.
O=C(O)CC1C(=O)NN=C2c3ccccc3N=CN21 (centres undefined)	.	78	.	.
CC(=NCc1cccnc1)c1c(C)[nH]n(-c2nc3ccccc3s2)c1=O	34	.	.	.
CSc1ccccc1NC(=O)CN1CCc2ccccc21	.	88	.	.
O=C(O)c1cc2c(cn1)[nH]c1ccccc12	.	.	.	-3.5
Cn1cccc1/C=C1\CC/C(=C\c2cccn2C)C1=O	.	.	.	.
CCc1c(C)[nH]c(C)c1C(=O)OC	.	.	.	.
Cc1cc(C)nc(N(C#N)C(=S)N(C)C)n1	.	.	102	.
N#CSCC(=O)c1ccccc1	/	/	/	-3.6
O=C(/C=C/Sc1ccc(Cl)cc1)c1ccccc1	.	.	.	.
Cc1cc(SCC(=O)Nc2ccccc2)c2ccccc2n1	.	89	/	.
O=C(O)[C@@H](c1ccccc1)N1C(=O)c2ccccc2C1=O	.	.	.	.
CC1CCCCN1C(=O)Nc1noc2c1COc1ccccc1-2 (centres undefined)	.	.	.	.
CCCc1cc(=O)[nH]c(SCC(=O)N(C)c2ccccc2)n1	.	.	.	.
CCc1ccc2c(C(F)(F)F)cc(=O)oc2c1	/	/	/	.
CC(=O)NS(=O)(=O)c1ccc(NC(=O)c2ccc(C)c(C)c2)cc1	23	.	.	.
N=C1/C(=C2\NC(c3ccc(Br)cc3)=CS2)CC(=O)N1C1CC1	.	.	91	.
SMILES	Mtb MenB inh	Polio RdRp inh	Mtb MbtI inh	AID504770
CCOC(=O)c1ccc(NC(=O)NC(C)c2ccc3c(c2)OCO3)cc1 (centres undefined)	.	.	.	.
CC(C)OC(=O)CN1C(=O)C(C)(C)Oc2ccc(C(=O)Nc3ccccc3)cc21	25	.	.	.
O=c1[nH]cnc2c1cnn2-c1ccc(C(F)(F)F)cn1	/	.	.	.
O=C(O)CCN1CCN(c2cccc(Cl)c2)CC1	.	.	.	.
Cc1ccc(S(=O)(=O)N=C2C=CC(=O)C=C2)cc1	.	.	96	.
CCOC(=O)c1sc(S(C)=O)c2c1CCCC2=O (centres undefined)	.	.	63	.
Cc1cc(C)n(CC(C)O)c(=O)c1C#N (centres undefined)	.	.	.	.
O=C(O)C(CO)c1ccccc1 (centres undefined)	26	.	.	.
Cc1ccc(NC(=O)Nc2cn(CC(C)C)c(=O)c3ccccc23)cc1N(C)C	/	73	/	/
O=C(CSc1nnc(Cc2ccccc2)o1)c1ccccc1	.	.	.	.
CC(C)(C)C(=O)Nc1ccc2c(c1)OCO2	/	.	.	.
O=c1c(=Nc2ccccc2O)c(=O)c2ccccc12	.	.	/	.
C=CCN1C(=O)/C(=C\c2cc(OC)c(O)c(OC)c2)SC1=S	.	.	.	.
Cc1c(C(=O)Nc2ccncc2)oc2ccccc12	38	.	.	.
Cc1sc2nc(CCl)[nH]c(=O)c2c1C	/	.	.	.
O=C(COC(=O)c1c2c(nc3ccccc13)CCC2)c1ccccc1	/	.	.	.
CCc1ccc(S(=O)(=O)/N=C2\C=CC(=O)c3ccccc32)cc1	.	74	.	.
Cn1cnnc1SCc1ccc(C(=O)n2ncc(C#N)c2N)cc1	.	88	.	.
c1ccc2[nH]c(CSc3nnnn3C3CCCCC3)nc2c1	.	.	.	.
CN(CC(=O)O)C(=S)c1ccccc1	.	76	54	.
Cc1ccc(NC(=O)CSC2=NN3CCS(=O)(=O)N=C3S2)c(C)c1	.	.	.	.
NC(=O)/C=C/C(=O)Nc1ccc2c(c1)OCO2	.	.	101	.
O=C1NC(=O)C2C3C=CC(O3)C12 (centres undefined)	.	.	.	-3.5
COCC(=O)Nc1ccccc1C(C)C	.	.	.	.
O=C(OCc1ccccc1)N1CCOCCN(C(=O)OCc2ccccc2)CCOCC1	.	.	.	.
C/C(=N\NC(N)=S)c1ccc(Cl)cc1	.	/	61	.
CC(C)(C)NC(=O)Cc1ccccc1	38	.	.	.
Cc1n[nH]c(=O)c2cc3ccccc3n12	.	.	.	.
CC(C)Cc1nnc(NS(C)(=O)=O)s1	.	.	95	.
